Here are results for 8 compounds from PubChem BioAssay (NCATS).

Records with an inconclusive call do not appear. Calls of active or inactive are those of the source. Unless noted, calls follow the shape of the full dose curve.

Experiment [1] is described as follows: qHTS for Inhibitors of the Functional Ribonucleoprotein Complex (vRNP) of Lassa (LASV) Arenavirus: LASV Primary Screen - GLuc reporter signal (AID 1347082; calls by dose curve; tested in HEK293 reporter line; also: nearly all actives have a fitted effect of over 60% in size; also: potency is read from the fitted curve at half-maximal effect; as to activity change, negative = inhibition: % is scaled to controls: 0 for no effect and ±100 for the full control effect). (In general: qHTS replaces the single test concentration by a dilution series.)
A short description of experiment [2]: qHTS for Inhibitors of the Functional Ribonucleoprotein Complex (vRNP) of Lassa (LASV) Arenavirus: Viability assay - alamar blue signal for LASV Primary Screen (AID 1347083; calls by dose curve; tested in HEK293 reporter line; also: nearly all actives have a fitted effect of over 80% in size; also: potency is read from the fitted curve at half-maximal effect).
A short description of experiment [3]: qHTS for Inhibitors of the Functional Ribonucleoprotein Complex (vRNP) of Lymphocytic Choriomeningitis Arenaviruses (LCMV): Viability assay - alamar blue signal for LCMV Primary Screen (AID 1347085; calls by dose curve; tested in HEK293 reporter line; also: nearly all actives have a fitted effect of over 80% in size; also: potency is read from the fitted curve at half-maximal effect).
For experiment [4], the target named is Nucleoprotein (Lymphocytic choriomeningitis virus (strain Armstrong)) (UniProt P09992). The experiment is described as follows: qHTS for Inhibitors of the Functional Ribonucleoprotein Complex (vRNP) of Lymphocytic Choriomeningitis Arenaviruses (LCMV): LCMV Primary Screen - GLuc reporter signal (AID 1347086). Also: nearly all actives have a fitted effect of over 70% in size. Also: potency is read from the fitted curve at half-maximal effect. As to activity change, negative = inhibition: % is scaled to controls: 0 for no effect and ±100 for the full control effect.
Sequence of Nucleoprotein (Lymphocytic choriomeningitis virus (strain Armstrong)) (P09992 whole entry, looked up): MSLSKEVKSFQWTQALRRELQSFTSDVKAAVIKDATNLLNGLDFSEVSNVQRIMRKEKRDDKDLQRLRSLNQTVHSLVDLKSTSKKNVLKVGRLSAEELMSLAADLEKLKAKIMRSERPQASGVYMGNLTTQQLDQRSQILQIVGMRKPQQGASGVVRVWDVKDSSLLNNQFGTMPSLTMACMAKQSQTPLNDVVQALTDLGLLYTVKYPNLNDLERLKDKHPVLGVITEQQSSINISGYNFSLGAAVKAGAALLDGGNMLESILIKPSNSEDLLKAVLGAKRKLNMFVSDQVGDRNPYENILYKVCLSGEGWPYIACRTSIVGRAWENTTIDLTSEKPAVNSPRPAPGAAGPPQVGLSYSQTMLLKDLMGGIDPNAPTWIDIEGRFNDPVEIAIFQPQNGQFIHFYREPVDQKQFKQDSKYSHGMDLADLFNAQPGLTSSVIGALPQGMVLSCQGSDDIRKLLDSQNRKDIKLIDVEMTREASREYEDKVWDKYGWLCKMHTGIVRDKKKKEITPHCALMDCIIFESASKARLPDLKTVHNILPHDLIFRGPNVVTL
A short description of experiment [5]: Primary qHTS for small molecule stabilizers of the endoplasmic reticulum resident proteome: Secreted ER Calcium Modulated Protein (SERCaMP) assay (AID 1508630; active = well fitted inhibition curve with a large enough effect; also: % is scaled to controls: 0 for no effect and ±100 for the full control effect). An outline of the steps:
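The SH-SY5Y reporter protocol was run at 3 concentrations up to 38.3 uM (primary) or 11 concentrations (follow-up): 16 h compound, 100 nM thapsigargin for 4 h, then extracellular luciferase luminescence.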

Experiment [6] can be described thus: Confirmatory qHTS to identify inhibitors of SARS-CoV-2 cell entry (AID 1645844). Also: potency is read from the fitted curve at half-maximal effect; nearly all actives have a fitted effect of over 45% in size. The method, boiled down: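 HEK293-ACE2, overnight seeding; cpd 1 h, 37C/5% CO2; + SARS-CoV-2-S MLV PP (Wuhan-Hu-1, ΔC19); 48 h; Bright-Glo luminescence. Data normalised to S PP and bald PP wells.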
Experiment [7] in a line: Cytotoxicity counterscreen for inhibitors of SARS-CoV-2 cell entry (AID 1645845). Also: nearly all actives have a fitted effect of over 50% in size. The method, boiled down: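 Counterscreen run in the same HEK293-ACE2 line as the pseudotyped-particle entry assay, without particles. Viability after 48 h at 37 C was read as ATP luminescence, scaled between cell-containing and cell-free wells.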
On the technique in general: A counterscreen serves to expose hits that act by an unwanted route or on another target.

Experiment [8] can be described thus: Primary qHTS to identify inhibitors of SARS-CoV-2 cell entry (AID 1645846). Also: nearly all actives have a fitted effect of over 45% in size. The note with it: activity change, negative = inhibition: at 57.1 µM (top of the series) unless noted. An outline of the steps:
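Luminescence readout (Bright-Glo luciferase) 48 h after pseudoparticle addition. HEK293-ACE2 cells, 1500/well; compound pre-incubation 1 h; Normalized to spike PP and bald PP.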

Experiment [9] in a line: VSVG counterscreen qHTS to identify inhibitors of SARS-CoV-2 cell entry (AID 1645847). Also: potency is read from the fitted curve at half-maximal effect; nearly all actives have a fitted effect of over 65% in size. An outline of the steps: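 HEK293-ACE2 cells (Expi293F stably expressing human ACE2) were pretreated with compound for 1 h at 37 °C, then infected with MLV-based VSV-G pseudotyped particles for 48 h. Luciferase luminescence was normalized to VSV-G PP and bald PP wells.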

In the case of `C1CC[C@H]([C@@]23C[C@H](C[C@H]4CCCN[C@H]42)[C@@H]2CCCCN2C3)NC1`, the Potency entry in experiment [1], in [2], in [3], in [4] and in experiment [5] was “inactive” each time.

For `CC(C)c1nn(-c2c(Cl)cccc2Cl)c2nc(Cc3ccc(OCCO)cc3)[nH]c(=O)c12`, the Potency was 0.172 µM (active) in [1]; 0.217 µM (active) in experiment [2]; 0.153 µM (active) in experiment [3]; 0.243 µM (active) in experiment [4]; 0.0341 µM (active) in experiment [6]; 0.0541 µM (active) in [9]. The Potency entry in experiment [7] is “inactive”. In [8], the activity change, negative = inhibition is -95.3%.

`CN(C[C@@H]1COCCO1)S(=O)(=O)Nc1ccc2ccc3ncc(-c4cnn(C)c4)cc3c(=O)c2c1`: the Potency result in experiment [1], in experiment [2], in [3], in experiment [4] and in experiment [7] was “inactive” throughout.

Turning to `COc1cccc2c(NCc3ccccc3)nc(-n3c(N)nc4ccccc43)nc12`, the Potency entry in experiment [1], in experiment [2], in experiment [3], in experiment [4] and in [7] was “inactive” each time.

As to `CCN1C[C@]2(C)CC[C@H](OC)[C@]34C5C[C@@H]6CC[C@@](O)(C5C(=O)O6)C(C13)[C@@H](OC(=O)c1ccccc1)C24`, the Potency result in experiment [1], in experiment [2], in [3], in [4] and in [5] was “inactive” throughout.

On to `C=C1C2C[C@]3(C4CC5[C@@]6(C)CC[C@H](O)[C@@]5(C3CC2=O)C4[N+]([O-])(CC)C6)[C@@H]1O` (stereo partly drawn), for which the Potency entry in [1], in [2], in experiment [3], in experiment [4] and in experiment [5] was “inactive” throughout.

`CCCC1OC2C[C@@H]3[C@H]4CCC5=CC(=O)C=C[C@]5(C)[C@H]4C(O)C[C@]3(C)[C@]2(C(=O)CO)O1` (stereo partly drawn): the Potency entry in experiment [1], in [2], in [3], in experiment [4] and in [7] was “inactive” each time.

On to `CN1CC(=O)NC1=NC(=O)Nc1cccc(Cl)c1`, for which the Potency result in experiment [1], in experiment [2], in [3], in experiment [4] and in [7] was “inactive” throughout.
